Data: PubChem BioAssay (NCATS)
Inconclusive results are not listed. Activity calls are given as the source filed them. Unless noted, calls come from the whole dose curve; as a rule, active = well fitted curve in either direction with a large enough effect (not every such curve was filed as active); inconclusive = small, poorly fitted or top-dose-only effect, or another doubt; inactive = flat fitted curve, though single readings scatter.

What was measured:
[1] = AP1 Signaling Pathway (AID 357); details: ME-180 AP-1-bla reporter, EGF-induced, beta-lactamase ratio, 5 h; at 7.69 µM (top of the series) unless noted;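 note: ME-180 reporter cells stimulated with EGF at its EC50 level; % is set by controls: 0 for no effect and ±100 for the full control effect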
In short: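 Beta-lactamase reporter under AP-1 response element, ME-180 background. Stimulus: EC50 EGF. Compound exposure 5 h, 37 °C. Detection: CCF4, 2.5 h RT, 460/530 nm. Values: AC50 from titration.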

[2] = NFAT Signaling Pathway (AID 444); details: Jurkat NFAT-bla M1, carbachol, beta-lactamase ratio, 5 h; at 7.69 µM (top of the series) unless noted;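 note: carbachol stimulus at about its EC50 of 1 µM final; % is set by controls: 0 for no effect and ±100 for the full control effect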
In short: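 Jurkat cells carrying an NFAT-driven β-lactamase reporter and co-transfected muscarinic M1 receptor were treated with compound plus carbachol (1 uM final, an EC50 level) for 5 h at 37 °C. CCF4 loading followed for 1 h at RT; 460/530 nm ratio gave %activity.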

[3] = Stat Signaling Pathway (AID 446); details: ME-180 SIE beta-lactamase reporter, IL-6 stimulated, 5 h; at 7.69 µM (top of the series) unless noted;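 note: ME-180 cervical cancer cells given 40 pM IL-6 alongside compound; SIE-controlled beta-lactamase reporter measured as 460/530 nm FRET emission ratio; % is set by controls: 0 for no effect and ±100 for the full control effect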
In short: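 ME-180 cells carrying a SIE-driven beta-lactamase reporter are stimulated with 40 pM IL-6 for 5 h at 37C in the presence of compound. The 460/530 nm FRET substrate ratio is read after 2.5 h at RT. Data are normalised to 300 pM IL-6 and to 125 nM JAK inhibitor controls.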

[4] = target: Glucocorticoid receptor (Homo sapiens) (UniProt P04150); assay: GR-GFP Redistribution (AID 450;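 active = compounds whose dose series gives a full or clear partial fitted curve of increased nuclear translocation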; note: potency is the fitted concentration of half-maximal effect); details: U2OS GR-GFP nuclear translocation, laser cytometry, 2 h
Chain of Glucocorticoid receptor (Homo sapiens) (P04150 whole entry, looked up, the tested form may be a part): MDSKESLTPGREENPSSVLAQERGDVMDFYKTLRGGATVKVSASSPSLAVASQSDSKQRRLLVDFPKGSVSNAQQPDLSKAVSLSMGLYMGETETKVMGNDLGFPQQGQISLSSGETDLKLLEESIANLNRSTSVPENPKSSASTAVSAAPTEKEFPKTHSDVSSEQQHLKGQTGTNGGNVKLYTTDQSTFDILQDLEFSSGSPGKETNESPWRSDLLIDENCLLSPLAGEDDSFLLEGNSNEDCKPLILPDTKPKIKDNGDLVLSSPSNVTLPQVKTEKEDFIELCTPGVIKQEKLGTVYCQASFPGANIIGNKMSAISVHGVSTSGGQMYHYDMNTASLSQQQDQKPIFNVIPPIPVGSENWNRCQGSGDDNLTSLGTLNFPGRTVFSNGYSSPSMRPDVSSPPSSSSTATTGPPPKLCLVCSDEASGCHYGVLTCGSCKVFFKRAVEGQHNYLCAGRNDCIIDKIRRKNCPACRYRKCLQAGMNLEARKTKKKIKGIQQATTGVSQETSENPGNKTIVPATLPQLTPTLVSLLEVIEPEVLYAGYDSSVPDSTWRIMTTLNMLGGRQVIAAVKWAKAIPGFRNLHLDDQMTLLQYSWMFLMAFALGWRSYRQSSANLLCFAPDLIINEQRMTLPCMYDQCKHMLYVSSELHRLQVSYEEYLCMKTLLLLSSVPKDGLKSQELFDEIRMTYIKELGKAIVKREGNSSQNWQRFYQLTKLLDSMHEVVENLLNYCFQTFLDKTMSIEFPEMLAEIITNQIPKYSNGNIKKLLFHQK

[5] = target: Glucocorticoid receptor (Homo sapiens) (UniProt P04150); assay: GR-EFC Redistribution (AID 451; calls by dose curve; note: potency is the fitted concentration of half-maximal effect); details: CHO-K1 GR-EFC translocation, beta-gal luminescence, 2 h
In short: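 CHO-K1 cells stably expressing nuclear-localized β-gal enzyme acceptor and GR fused C-terminally to the enzyme donor fragment; ligand-driven nuclear translocation restores β-gal by complementation. Compounds titrated up to 46 uM final, 2 h at 37 °C; luminescence read.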

[6] = target: Mitogen-activated protein kinase 10 (Mus musculus) (UniProt Q61831); assay: JNK3 AlphaScreen Assay (AID 530);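 note: kinase came from lysate of stimulated human HepG2 cells; signal reports phosphorylation of biotinylated GST-cJun 1-79 at Ser73 with 10 µM ATP; % is set by controls: 0 for no effect and ±100 for the full control effect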
In short: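 Inhibitors reduce antibody binding to phosphorylated biotin-cJun, lowering AlphaScreen luminescence. Lysates from HepG2 cells pre-activated by IL-1beta plus TNF-alpha supplied JNK3; compounds were titrated.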

[7] = target: 3',5'-cyclic-AMP phosphodiesterase 4B (Homo sapiens) (UniProt Q07343); assay: qHTS Assay for Inhibitors of PDE-IV (AID 607; active = well fitted activation curve with a large enough effect in the main read-out, with a control signal flat, not every such curve was filed as active; note: % of control where 0% means no effect)
Chain of 3',5'-cyclic-AMP phosphodiesterase 4B (Homo sapiens) (Q07343 whole entry, looked up): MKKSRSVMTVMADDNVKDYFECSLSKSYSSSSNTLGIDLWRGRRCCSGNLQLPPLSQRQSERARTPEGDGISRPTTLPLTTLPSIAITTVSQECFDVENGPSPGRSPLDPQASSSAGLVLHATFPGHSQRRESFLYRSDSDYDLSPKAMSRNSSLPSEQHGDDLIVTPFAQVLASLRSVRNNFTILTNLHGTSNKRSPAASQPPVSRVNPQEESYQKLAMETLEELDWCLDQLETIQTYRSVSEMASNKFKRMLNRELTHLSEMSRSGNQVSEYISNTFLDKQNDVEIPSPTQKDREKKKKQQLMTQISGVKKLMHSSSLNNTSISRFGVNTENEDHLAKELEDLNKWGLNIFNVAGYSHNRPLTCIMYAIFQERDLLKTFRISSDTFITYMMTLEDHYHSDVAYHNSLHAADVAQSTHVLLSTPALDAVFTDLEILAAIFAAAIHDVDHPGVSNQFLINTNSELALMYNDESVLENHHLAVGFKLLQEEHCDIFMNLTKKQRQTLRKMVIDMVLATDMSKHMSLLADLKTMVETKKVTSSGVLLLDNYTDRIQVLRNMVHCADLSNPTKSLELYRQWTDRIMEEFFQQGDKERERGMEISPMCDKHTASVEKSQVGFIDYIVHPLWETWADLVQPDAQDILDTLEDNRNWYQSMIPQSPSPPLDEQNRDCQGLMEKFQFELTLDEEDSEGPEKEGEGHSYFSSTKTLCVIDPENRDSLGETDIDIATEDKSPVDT
In short: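 HEK293 ACTOne cells with CNG channel (1000/well), endogenous PDE4; membrane potential dye, compounds up to 22.9 uM final. Fluorescence Ex 535/Em 590; RO 20-1724 (100 uM final) as reference.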

[8] = target: Guanine nucleotide-binding protein G(i) subunit alpha-1 (Homo sapiens) (UniProt P63096); assay: qHTS Assay for Inhibitors of RGS12 GoLoco Motif Activity (Green Fluorophore) (AID 879; active = well fitted curve in the direction sought with a large enough effect; an effect the other way counts as inactive or inconclusive;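 note: 0% = labeled peptide with Gαi1 and full inhibition = labeled peptide alone without protein; negative values mean loss of peptide binding seen as reduced polarization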)
Chain of Guanine nucleotide-binding protein G(i) subunit alpha-1 (Homo sapiens) (P63096 whole entry, looked up): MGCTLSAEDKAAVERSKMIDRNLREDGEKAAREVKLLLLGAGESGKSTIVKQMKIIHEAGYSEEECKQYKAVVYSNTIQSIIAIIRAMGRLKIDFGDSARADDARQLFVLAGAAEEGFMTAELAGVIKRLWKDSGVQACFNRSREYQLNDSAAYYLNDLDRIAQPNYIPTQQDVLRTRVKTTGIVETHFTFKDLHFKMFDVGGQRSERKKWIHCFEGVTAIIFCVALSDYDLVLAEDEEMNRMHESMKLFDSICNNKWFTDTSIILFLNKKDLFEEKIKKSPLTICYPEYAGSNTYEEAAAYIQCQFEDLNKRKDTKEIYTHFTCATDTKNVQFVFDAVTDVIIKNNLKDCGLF
In short: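 Fluorescence polarization assay: 50 nM Gαi1 with 10 nM FITC-labeled RGS12 GoLoco peptide in 10 mM Tris pH 7.5, 150 mM NaCl, 0.1 mM GDP, 0.05% NP40, 10 min at room temperature with compound.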

[9] = qHTS Assay for Identification of Small Molecule Agonists for Thrombopoietin (TPO) Signaling Pathway (AID 917; active = well fitted curve in the direction sought with a large enough effect; an effect the other way counts as inactive or inconclusive; note: % is set by controls: 0 for no effect and ±100 for the full control effect)
In short: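 Activators of TPO signaling were sought in murine Ba/F3 cells transfected with the human receptor, using a luciferase gene driven by the Glycoprotein IIb promoter; 24-hr compound exposure at 37 C alongside 26 pM TPO, in IL-3-free medium.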

[10] = target: Pyruvate kinase PKM (Homo sapiens) (UniProt P14618); assay: qHTS Assay for Activators of Human Muscle Pyruvate Kinase (AID 954; active = well fitted curve in the direction sought with a large enough effect, not every such curve was filed as active;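 note: 0% = uninhibited enzyme and -100% = no enzyme or full thiadiazolimine inhibition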)
Chain of Pyruvate kinase PKM (Homo sapiens) (P14618 whole entry, looked up): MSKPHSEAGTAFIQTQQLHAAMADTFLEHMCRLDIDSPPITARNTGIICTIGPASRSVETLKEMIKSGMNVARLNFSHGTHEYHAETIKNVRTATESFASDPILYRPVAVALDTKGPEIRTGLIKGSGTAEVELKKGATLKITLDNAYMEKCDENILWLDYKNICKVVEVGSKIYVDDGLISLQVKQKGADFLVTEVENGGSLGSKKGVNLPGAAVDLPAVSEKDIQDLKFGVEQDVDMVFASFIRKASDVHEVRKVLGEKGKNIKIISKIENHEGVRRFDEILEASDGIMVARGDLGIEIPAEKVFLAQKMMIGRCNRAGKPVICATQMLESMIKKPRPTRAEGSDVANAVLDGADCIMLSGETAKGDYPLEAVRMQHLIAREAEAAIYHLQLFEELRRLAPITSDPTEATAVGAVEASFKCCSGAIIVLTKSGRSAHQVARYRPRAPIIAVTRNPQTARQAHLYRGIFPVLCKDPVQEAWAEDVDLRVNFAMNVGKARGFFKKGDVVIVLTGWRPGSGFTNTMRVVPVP
In short: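 Purified human PKM2 (0.1 nM) with 0.5 mM PEP (Km) and 0.1 mM ADP in 50 mM imidazole pH 7.2, KCl, MgCl2, 1 h at room temperature; ATP formed read by coupled luciferase luminescence. Normalized to no-enzyme/110 uM thiadiazolimine inhibition; 0.3 nM enzyme column for activation.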

[11] = target: Alpha-galactosidase A (Homo sapiens) (UniProt P06280); assay: Counterscreen for Glucocerebrosidase Inhibitors: qHTS Assay for Human alpha-Galactosidase at pH 4.5 (AID 992; active = well fitted curve in the direction sought with a large enough effect; an effect the other way counts as inactive or inconclusive; note: 0% is about no effect)
Chain of Alpha-galactosidase A (Homo sapiens) (P06280 whole entry, looked up): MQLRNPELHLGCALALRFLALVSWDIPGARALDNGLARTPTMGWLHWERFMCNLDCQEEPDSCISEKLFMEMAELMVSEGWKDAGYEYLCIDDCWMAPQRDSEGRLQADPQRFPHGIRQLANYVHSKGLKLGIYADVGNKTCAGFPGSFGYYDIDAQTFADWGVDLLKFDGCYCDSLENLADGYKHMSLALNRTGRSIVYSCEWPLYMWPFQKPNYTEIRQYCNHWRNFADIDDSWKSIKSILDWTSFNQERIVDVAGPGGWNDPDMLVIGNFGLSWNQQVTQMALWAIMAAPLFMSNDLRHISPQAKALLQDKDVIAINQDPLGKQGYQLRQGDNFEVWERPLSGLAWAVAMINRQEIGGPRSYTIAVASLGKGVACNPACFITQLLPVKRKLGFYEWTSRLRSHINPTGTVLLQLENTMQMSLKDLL
In short: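 Human enzyme (2 nM) with 80 uM 4-methylumbelliferyl alpha-D-galactopyranoside in 50 mM citric acid, 0.005% Tween-20, pH 4.5, 20 min at room temperature. Compounds 0.7 nM–77 uM; fluorescence Ex 365/Em 440 after pH 10 stop; AC50 from Hill fits.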

[12] = target: alpha-glucosidase (Oryza sativa, rice) (UniProt Q653V4); assay: Counterscreen for Glucocerebrosidase Inhibitors: qHTS Assay for Rice alpha-Glucosidase at pH 5.0 (AID 997; active = well fitted curve in the direction sought with a large enough effect; an effect the other way counts as inactive or inconclusive;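 note: 0% = full activity with enzyme and -100% = basal without enzyme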)
In short: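 Rice alpha-glucosidase (4 nM final) with 400 uM 4-methylumbelliferyl-alpha-D-glucopyranoside in citrate buffer pH 5.0, 20 min at room temperature, stopped at pH 10; fluorescence 365/440 nm, compounds 0.7 nM–77 uM, AC50 from Hill fits.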

[13] = target: Cytochrome P450 1A2 (Homo sapiens) (UniProt P05177); assay: p450-cyp1a2 (AID 410; calls by dose curve;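 note: -100% = full effect of reference inhibitor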)
Chain of Cytochrome P450 1A2 (Homo sapiens) (P05177 whole entry, looked up): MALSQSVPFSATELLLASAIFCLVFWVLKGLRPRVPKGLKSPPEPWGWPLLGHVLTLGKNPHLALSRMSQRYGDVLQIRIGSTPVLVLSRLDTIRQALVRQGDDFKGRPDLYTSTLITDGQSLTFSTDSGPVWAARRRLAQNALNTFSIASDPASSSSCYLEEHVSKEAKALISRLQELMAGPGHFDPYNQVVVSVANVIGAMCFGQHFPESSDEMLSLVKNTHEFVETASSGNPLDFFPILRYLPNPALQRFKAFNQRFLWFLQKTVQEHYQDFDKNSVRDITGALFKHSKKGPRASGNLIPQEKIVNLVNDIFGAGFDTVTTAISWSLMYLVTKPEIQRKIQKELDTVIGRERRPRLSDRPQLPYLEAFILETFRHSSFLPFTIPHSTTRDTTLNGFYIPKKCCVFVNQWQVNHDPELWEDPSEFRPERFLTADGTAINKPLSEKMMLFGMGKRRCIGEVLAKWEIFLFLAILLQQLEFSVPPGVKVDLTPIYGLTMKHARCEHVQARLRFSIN
In short: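 20nM CYP1A2 with 100uM Luciferin-ME (at Km) in 100mM KPO4; compound preincubated 10 min, NADPH regeneration added, 60 min at room temperature. Luciferin quantified by luminescence after detection reagent; normalized to 57 uM furafylline.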

[14] = target: Cytochrome P450 3A4 (Homo sapiens) (UniProt P08684); assay: qHTS Assay for Inhibitors and Substrates of Cytochrome P450 3A4 (AID 884; active = well fitted curve in the direction sought with a large enough effect; an effect the other way counts as inactive or inconclusive; note: % is set by controls: 0 for no effect and ±100 for the full control effect; nearly all actives have a fitted effect of over 50% in size)
Chain of Cytochrome P450 3A4 (Homo sapiens) (P08684 whole entry, looked up): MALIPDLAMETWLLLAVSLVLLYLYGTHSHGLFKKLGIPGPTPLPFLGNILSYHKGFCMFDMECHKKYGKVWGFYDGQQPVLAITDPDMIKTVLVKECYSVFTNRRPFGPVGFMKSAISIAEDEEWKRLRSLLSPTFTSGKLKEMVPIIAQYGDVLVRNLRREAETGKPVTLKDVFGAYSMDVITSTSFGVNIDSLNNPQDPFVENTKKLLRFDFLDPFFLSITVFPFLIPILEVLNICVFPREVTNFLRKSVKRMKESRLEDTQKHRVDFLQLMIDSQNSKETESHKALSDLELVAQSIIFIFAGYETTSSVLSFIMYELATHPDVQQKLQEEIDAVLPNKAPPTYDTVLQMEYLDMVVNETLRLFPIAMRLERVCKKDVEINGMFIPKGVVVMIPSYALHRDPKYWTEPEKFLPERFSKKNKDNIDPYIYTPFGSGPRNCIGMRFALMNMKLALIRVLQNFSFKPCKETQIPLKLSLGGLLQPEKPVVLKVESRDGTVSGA
In short: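 20 nM human CYP3A4 with 25 uM Luciferin-PPXE (at KM) in 200 mM KPO4, preincubated 10 min with compound; NADPH regeneration started a 60 min RT reaction. Luciferin detected by luminescence, normalized to 57 uM ketoconazole as full inhibition.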

[15] = target: Muscarinic acetylcholine receptor M1 (Rattus norvegicus) (UniProt P08482); assay: qHTS Assay for Antagonists of Acetylcholine Muscarinic M1 Receptor: Measurement of IP-One Response (AID 944; active = well fitted curve in the direction sought with a large enough effect; an effect the other way counts as inactive or inconclusive; note: nearly all actives have a fitted effect of over 75% in size)
Chain of Muscarinic acetylcholine receptor M1 (Rattus norvegicus) (P08482 whole entry, looked up): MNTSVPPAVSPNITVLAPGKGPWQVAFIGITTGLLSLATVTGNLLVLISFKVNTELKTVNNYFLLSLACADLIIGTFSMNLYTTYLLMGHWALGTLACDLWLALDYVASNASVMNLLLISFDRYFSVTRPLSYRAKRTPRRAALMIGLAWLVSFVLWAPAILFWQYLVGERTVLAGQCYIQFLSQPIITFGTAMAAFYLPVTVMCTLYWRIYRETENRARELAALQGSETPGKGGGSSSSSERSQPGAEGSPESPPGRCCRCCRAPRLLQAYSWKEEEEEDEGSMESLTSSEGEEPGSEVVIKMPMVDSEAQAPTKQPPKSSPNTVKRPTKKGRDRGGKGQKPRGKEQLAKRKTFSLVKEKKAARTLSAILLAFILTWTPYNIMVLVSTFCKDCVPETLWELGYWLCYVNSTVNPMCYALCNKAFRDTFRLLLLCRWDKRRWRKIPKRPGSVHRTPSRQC
In short: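 CHO cells stably expressing rat M1, pretreated 10 min with compound, then stimulated 30 min with carbachol at EC80 (200 nM) in LiCl-containing buffer pH 7.4; IP1 accumulation read by HTRF competition (665/620 nm).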

[16] = target: Pyruvate kinase (Leishmania mexicana) (UniProt Q27686); assay: qHTS Validation Assay for Inhibitors of Leishmania Mexicana Pyruvate Kinase (AID 945; active = well fitted curve in the direction sought with a large enough effect; an effect the other way counts as inactive or inconclusive;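 note: 0% = DMSO only neutral control wells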)
Chain of Pyruvate kinase (Leishmania mexicana) (Q27686 2-499 E452W): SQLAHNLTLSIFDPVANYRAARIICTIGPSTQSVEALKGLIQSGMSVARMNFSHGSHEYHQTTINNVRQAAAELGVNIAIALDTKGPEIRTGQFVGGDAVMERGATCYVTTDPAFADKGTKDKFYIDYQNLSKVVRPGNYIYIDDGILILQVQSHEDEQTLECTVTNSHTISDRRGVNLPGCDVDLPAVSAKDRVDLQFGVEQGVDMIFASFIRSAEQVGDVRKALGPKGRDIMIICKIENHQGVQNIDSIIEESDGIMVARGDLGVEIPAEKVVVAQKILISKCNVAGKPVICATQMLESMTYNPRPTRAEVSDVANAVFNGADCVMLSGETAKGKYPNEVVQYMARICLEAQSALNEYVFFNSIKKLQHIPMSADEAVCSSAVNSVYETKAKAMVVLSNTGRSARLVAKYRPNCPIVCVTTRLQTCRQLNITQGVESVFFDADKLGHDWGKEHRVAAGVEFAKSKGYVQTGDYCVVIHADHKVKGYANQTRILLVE
In short: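 Mutant LmPYK (E451W), 0.2 nM, plus 0.5 mM PEP and 0.1 mM ADP in 50 mM imidazole pH 7.2 containing 0.01% Tween 20 and 0.05% BSA. Incubated 1 h at room temperature; luminescence via PKLight, normalized to DMSO.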

[17] = qHTS Assay for Identification of Small Molecule Agonists for Hypoxia Response Element Signaling Pathway (AID 914; active = well fitted activation curve with a large enough effect in the signal ratio, with a control signal flat, not every such curve was filed as active; the % refers to the signal ratio; note: potency is the fitted concentration of half-maximal effect); details: ME-180 (cervical carcinoma) HRE-bla reporter, beta-lactamase ratio, CoCl2, 17 h; activation: hits give high values
In short: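 Reporter activity (beta-lactamase, CCF4 460nm/530nm ratio) in HRE-bla ME-180 cells is recorded after 17 h compound exposure with EC50 CoCl2 at 37 degrees Celsius. AC50 values come from titration data.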

CN[C@@H](CC(C)C)C(=O)N[C@@H]1C(=O)N[C@H](CC(N)=O)C(=O)N[C@H]2C(=O)N[C@H]3C(=O)N[C@H](C(=O)N[C@H](C(=O)O)c4cc(O)cc(O)c4-c4cc3ccc4O)[C@H](O)c3ccc(c(Cl)c3)Oc3cc2cc(c3O[C@@H]2O[C@@H](CO)[C@@H](O)[C@@H](O)[C@H]2O[C@H]2C[C@](C)(N)[C@H](O)[C@H](C)O2)Oc2ccc(cc2Cl)[C@@H]1O
inactive: activity change, negative = inhibition [1] -0.977% [at 38 µM] | activity change, negative = inhibition [2] 0.625% [at 38 µM] | activity, negative = inhibition [3] 4.5% [at 38 µM] | Potency [4] > 46 µM | Potency [5] > 46 µM | Potency [6] | Potency [7] | outcome [8] | outcome [9] | outcome [10] | outcome [11] | Potency [12]

COC(=O)[C@](C)(N)Cc1ccc(O)cc1
inactive: activity change, negative = inhibition [1] 9.7% [at 38 µM] | Potency [13] | activity, negative = inhibition [3] -6.8% [at 38 µM] | Potency [4] > 46 µM | Potency [5] > 46 µM | Potency [6] | Potency [7] | Potency [14] | outcome [9] | Potency [15] | outcome [16] | outcome [10] | outcome [11] | Potency [12]

COc1cccc(Nc2ncc3nc(-c4ccccc4)c(=O)n(C4CC4)c3n2)c1
active: Potency [17] 3.16 µM
inactive: activity change, negative = inhibition [2] -5.16% | activity, negative = inhibition [3] 28.4% | Potency [4] > 9.22 µM | Potency [5] > 46 µM | Potency [6] | Potency [7]

Cc1cc2c(=O)[nH]c(N)nc2nc1C
inactive: activity change, negative = inhibition [1] 1.82% | activity change, negative = inhibition [2] 7.25% | activity, negative = inhibition [3] 9.62% | Potency [4] > 46 µM | Potency [5] > 9.22 µM | Potency [6] | Potency [7]

O=C1CSC(=S)N1/N=C\c1ccc(Cl)c([N+](=O)[O-])c1
inactive: activity change, negative = inhibition [1] 1.11% | activity change, negative = inhibition [2] 6.49% | activity, negative = inhibition [3] 1.79% | Potency [4] > 46 µM | Potency [5] > 9.22 µM | Potency [6] | Potency [7]

NCCNCC1CCNCC1
inactive: activity change, negative = inhibition [13] -3.6% [at 2.29 µM] | activity change, negative = inhibition [2] 8.35% | activity, negative = inhibition [3] 3.5% | Potency [4] > 46 µM | Potency [5] > 9.22 µM | Potency [6] | Potency [7]

CC1=N[C@@](C)(COC(=O)[C@]2(C)N[C@](C)(CO)CO2)COC1=O
inactive: activity change, negative = inhibition [1] 0.84% | activity change, negative = inhibition [13] 6.9% [at 2.29 µM] | activity, negative = inhibition [3] 6.3% | Potency [4] > 46 µM | Potency [5] > 9.22 µM | Potency [6] | Potency [7]
